# Marburg entry inh: Marburg virus entry inhibition; AID 540276; 300,000 tested, 1.8% active; Potency, µM (top dose mostly 37.8 µM), hits mostly inhibitors; Marburg virus pseudotyped entry inhibition, cell reporter; calls by dose curve; tested in HEK293 cells
# VACV mCherry inh: vaccinia inhibition (mCherry reporter); Vaccinia virus mCherry reporter infection, fluorescence; 310,000 tested, 0.63% active; Potency, µM (top dose mostly 36.5 µM), hits mostly inhibitors; calls by dose curve; tested in A549 cells; also: nearly all actives have a fitted effect of over 35% in size
# VACV Venus inh: inhibitors of vaccinia virus (Venus reporter). Vaccinia virus Venus reporter expression, fluorescence. Potency, µM (doses to about 36.5 µM), most hits filed as inhibitors. 330,000 tested, 0.46% active; calls by dose curve; tested in A549 cells; also: nearly all actives have a fitted effect of over 30% in size
# HCMV inh: human cytomegalovirus inhibition. HFF cells, HCMV-luciferase reporter, 72 h; stronger effect = lower value. activity change, negative = inhibition, % at 57.5 µM. 410,000 tested, 4.5% active. AID 1259415; in the data active = activity change below about -60%; inconclusive = no clear call, values can overlap the other calls; inactive = above about -39%
#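 Two compound doses tested in HFFs infected with HCMV-luciferase, MOI 1 PFU/cell, 72 h at 37C. Lysate luminescence read with OneGlo; data normalized against buffer-only and 10uM Salinomycin inhibitor controls.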
# HCV inhibitor: blocks hepatitis C virus; Huh7.5.1 HCVcc-Cre infection, luciferase reporter, 44 h; Potency, µM (titrated, usually from 41.8 µM), hits mostly inhibitors; 340,000 tested, 3.4% active; AID 651820; active = well fitted inhibition curve with a large enough effect; inconclusive = small, poorly fitted or top-dose-only effect, or another doubt; inactive = no such curve, though single readings can be large or run the other way
#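 Seed cells (1,000/well) for 4 h; treat with compound and infect with HCVcc-Cre, moi about 0.5. Incubate 44 h, then detect luciferase activity.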
# LASV entry inh: Lassa virus entry inhibition | Lassa virus pseudotype entry inhibition, cell reporter | Potency, µM (top dose mostly 37.9 µM), actives largely listed as inhibitors | 300,000 tested, 1.2% active | AID 540256; calls by dose curve; tested in HEK293 cells; also: nearly all actives have a fitted effect of over 50% in size
# Hits are given with their value; i = inactive; ? = inconclusive; nt = not tested or not shown; [ ] = remark or other dose. Rows were chosen to be rich in hits. Some 7.8% of all compounds tested hit in one or more screens of this group.
SMILES,Marburg entry inh,VACV mCherry inh,VACV Venus inh,HCMV inh,HCV inhibitor,LASV entry inh
Cc1cccc(CNc2ccc(C(CC(N)=O)NC(=O)Cc3cccc4ccccc34)cc2[N+](=O)[O-])c1 (centres undefined),nt,i,i,-79,i,nt
c1ccc(Cc2nnc(N3CCCCC3)c3ccccc23)cc1,i,i,i,i,i,i
COc1ccc(Nc2ncnc3onc(-c4ccc(Cl)cc4)c23)cc1Cl,7.08µM,i,i,i,nt,12.6µM
COc1ccc(OCc2nn3c(Cn4cnc5ccccc54)nnc3s2)cc1,?,i,i,-68,?,i
Cc1ccc(S(=O)(=O)N(C)c2cc(S(=O)(=O)N3CCC(C)CC3)c(C)cc2C)cc1,?,nt,i,?,10µM,?
CC(C)N(Cc1nc(-c2ccccc2)no1)C(=O)c1ccc2c(c1)OCO2,?,i,i,?,?,i
Cc1ccc(Cn2ccnc2SCC(=O)Nc2nc3ccccc3s2)cc1,nt,i,i,i,nt,i
Cc1cc(Cl)c(S(=O)(=O)NC2CCCC2)cc1OCC(=O)NC1CCCCC1,?,nt,nt,-90.1,7.08µM,?
O=C(CCl)Nc1ccccc1Sc1ccc(Cl)cc1,23µM,nt,nt,-103,?,?
COc1ccc(O)c(/C=N/NC(=O)c2ccc(OCc3cccc(Br)c3)cc2)c1,?,nt,nt,-97,2.8µM,?
CCn1c(C)c(C(C)=O)c(N2CCN(C(c3ccccc3)c3ccccc3)CC2)nc1=S,?,i,i,i,6.3µM,?
Cc1cc(C)c(CN2CCN(CCCn3ccc(NC(=O)OCc4ccccc4)nc3=O)CC2)c(C)c1,nt,?,?,i,7.94µM,nt
CCCC(=O)N(Cc1cc2cc(OC)ccc2[nH]c1=O)c1ccccc1OC,nt,i,i,?,nt,nt
COc1cccc(-c2cn3nc4c(nc3n2)CCCC4)c1,?,nt,i,nt,i,?
c1ccc(Nc2nc(-c3ccccc3)c(-c3ccccc3)s2)cc1,nt,i,i,nt,nt,nt
Cc1onc(-c2ccc(Cl)cc2)c1-c1ccnn1S(=O)(=O)c1cccc(C(F)(F)F)c1,10µM,i[7.34 µM],i[7.34 µM],i,?,i
CCSc1nnc(NC(=O)CSc2nc3c(c(=O)n2C)SC(C)C3)s1 (centres undefined),i,i,i,-85,?,i
COc1cccc(CNCCC2=C3C=CC=CC3N=C2)c1 (centres undefined),11µM,nt,nt,nt,nt,nt
CC(C)CCNC(=O)Cn1c(SCc2cccc(F)c2)nc2ccncc21,nt,i,i,nt,nt,nt
CCc1ccc(N2CC(C)Cn3c2nc2c3c(=O)[nH]c(=O)n2C)cc1 (centres undefined),i,?,?,i,25.1µM,?
Cc1ccc(NC(=S)NCc2ccc(S(N)(=O)=O)cc2)cc1Cl,i,i,i,-80.9,i,i
COc1ccc(-c2c(C#Cc3ccsc3)c3cc(-c4ccc(C(N)=O)cc4)ccc3n2C)cc1,nt,i,i,?,7.1µM,nt
COc1cc(-c2ccno2)ccc1S(=O)(=O)N1CCN(c2cc(C)ccc2C)CC1,nt,i[7.34 µM],i[7.34 µM],i,nt,i
O=S(=O)(CC(CN1CCCC1)N1CCCC1)c1ccc2ccccc2c1 (centres undefined),18.3µM,nt,nt,-101.6,10µM,10.3µM
Nc1nc(OCc2ccccc2)c2[nH]cnc2n1,?,i,?,-73.2,i,?
SMILES,Marburg entry inh,VACV mCherry inh,VACV Venus inh,HCMV inh,HCV inhibitor,LASV entry inh
C=CCNC(=O)c1cc2cc(Cl)ccc2nc1N,nt,i,i,i,nt,nt
O=S(=O)(c1ccc2c(c1)OCCO2)N1CCN(c2nc(-c3cccs3)nc3ccccc23)CC1,nt,i,i,nt,nt,nt
COC(=O)C1=C(c2ccc(-c3ccccc3)c(F)c2)C[C@@H]2CC[C@H]1N2C(=O)NC1CC1,nt,i,i,i,10µM,nt
O=C(CN1CCN(c2ccccc2)CC1)Nc1ccccc1Cl,nt,nt,nt,i,i,nt
Cc1ccc(-n2ncc(C(=O)NCCCN3CCN(c4cccc(Cl)c4)CC3)c2-n2cccc2)cc1,nt,i,i,i,nt,i
COC(=O)NC(c1ccccc1)c1c[nH]c2ccccc12 (centres undefined),i,nt,nt,nt,nt,nt
COc1ccc(CCNC(=O)c2cnn3c2NC(=C2CC2)C=C3C(F)F)cc1OC,nt,i,i,nt,nt,nt
CCc1ccc(NC(=O)CSc2ccc3nc(-c4ccc(OC)cc4)cn3n2)cc1,nt,i,i,i,nt,?
O=C(NCCO)OC1CC2CC1[C@H]1CCCCN1C2=O (some centres undefined),nt,i,i,i,nt,nt
COC(=O)c1cn([C@@H]2C[C@@H](C(=O)Nc3cccc(SC)c3)N(C3CCCCCC3)C2)nn1,nt,i,i,nt,nt,nt
CCOC(=O)N1CCN(C(=O)CSc2nc3nc(C)cc(C)n3n2)CC1,i,i,i,i,i,i
CCCc1cnc2c(c1SCc1ccc(C(F)(F)F)cc1)c(=O)n(C)c(=O)n2C,nt,i,i,i,nt,i
Cc1c(Cl)cccc1NC(=S)NCCc1ccc(Cl)cc1,?,i,i,-86.2,10µM,?
COC(=O)CN1C(=O)COc2ccc(S(=O)(=O)N3CCCCC3)cc21,nt,i,i,i,nt,nt
c1ccc(COc2ccc(Nc3ncnc4nc[nH]c34)cc2)cc1,nt,7.08µM,i,i,i,nt
COc1ccc(C(=O)/C=C/Nc2ccccn2)c(OC)c1,?,i,i,i,i,?
Cc1ccc(C(C[N+](=O)[O-])Sc2ccc(N)cc2)cc1 (centres undefined),i,?,i,-100.5,?,i
CC(NC(=O)/C(C#N)=C/c1cn[nH]c1-c1ccccc1)c1ccccc1 (centres undefined),?,i,i,i,?,11µM
Cc1ccc(N/C(N)=N/c2nc(C)cc(N3CCCCC3)n2)c(C)c1,?,?,?,?,2.82µM,?
CCOc1cc(/C=C2\CN(C)C/C(=C\c3ccc(O)c(OCC)c3)C2=O)ccc1O,?,?,?,-100,22µM,?
COc1ccc(Cl)cc1C(=O)OCC(=O)NC1CCCC(C)C1C (centres undefined),i,i,i,i,i,i
CC(C)(C)c1ccc(OCc2ccc(C(=O)N/N=C3\CC4CC=CC34)cc2)cc1 (centres undefined),i,i,i,-68,?,i
CC(=O)C[C@H](O)CC(=O)[C@H]1OC(=O)CC/C=C\Cc2ccccc21,nt,i,i,-61,i,nt
COc1ccccc1OCC(=O)N(Cc1nc(-c2ccccc2)no1)C1CCCCC1,?,nt,?,i,11µM,i
CC(=O)c1c(C)oc2ccc(N(C(C)=O)S(=O)(=O)c3ccc(F)cc3C)cc12,i,i,i,i,?,i
SMILES,Marburg entry inh,VACV mCherry inh,VACV Venus inh,HCMV inh,HCV inhibitor,LASV entry inh
Cc1cc(Nc2ccc(Br)cc2)nc(-c2ccccc2O)n1,nt,nt,nt,i,13µM,nt
C[C@H]1[C@@H](NS(=O)(=O)c2cc(Cl)cc(Cl)c2)CC[C@@]23CCCN2C(=O)CCC[C@@H]13,nt,nt,nt,i,nt,nt
COC(=O)C1=C(c2ccc3ccccc3c2)C[C@@H]2CC[C@H]1N2C(=O)NC(C)C,nt,i,i,-63,i,nt
O=C(N/N=C/c1ccc(OCc2ccc(F)cc2)cc1)c1ccccc1,nt,?,i,i,i,nt
CCCc1cc(=O)oc2cc(OCC(=O)NCCCn3ccnc3)c(Cl)cc12,nt,nt,nt,-63,i,nt
CCc1ccc(NC(=O)Cn2c(=O)n(Cc3ccc4c(c3)OCO4)c(=O)c3oc4ccccc4c32)cc1,nt,i,i,i,nt,i
CCCCNC(=O)N[C@H]1CC[C@@]23CCCN2C(=O)CCC[C@H]3[C@H]1CCC,nt,nt,nt,i,nt,nt
COCCN1C(=O)COCc2cc(-c3ccc4c(c3)OCO4)ccc21,nt,nt,nt,i,nt,nt

# Screening data from PubChem BioAssay.
